Assay results reported in PubChem BioAssay (NCI).
Compounds without any hit were thinned out: in the full panel of roughly 79,000, 15% have a hit. The source made the active and inactive calls. Rule as the data show it: active = growth inhibition above about 70%; inactive = the rest.

Tests used:
[1] = NCI Yeast Anticancer Drug Screen. Data for the rad52 strain (AID 147);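 also: 0% = growth of vehicle-treated control cultures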; settings: S. cerevisiae rad52 mutant growth inhibition, hits give high values
Outline: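 Genetically altered yeast (DNA damage repair defect) treated with compound; inhibition calculated relative to vehicle.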

[2] = NCI Yeast Anticancer Drug Screen. Data for the wt1 strain (AID 149);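 also: 0% = growth of vehicle-treated wt1 cultures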; settings: S. cerevisiae wt1 strain (SPY 50644) growth inhibition, hits give high values
Outline: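 Measured: growth of wt1 yeast under compound versus vehicle treatment, reported as inhibition.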

[3] = NCI Yeast Anticancer Drug Screen. Data for the rad50EPP+ strain (AID 151);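 also: 0% = growth of vehicle-treated control cultures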; settings: S. cerevisiae rad50 mutant strain, hits give high values
Outline: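 Strain rad50EPP+; compound exposure; % growth inhibition vs vehicle.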

[4] = NCI Yeast Anticancer Drug Screen. Data for the mgt1 strain (AID 153); settings: S. cerevisiae mgt1 mutant growth inhibition, hits give high values
Outline: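 Read-out: yeast growth inhibition vs vehicle control. Strain mgt1, drawn from a panel altered in DNA damage repair or cell cycle control.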

[5] = NCI Yeast Anticancer Drug Screen. Data for the rad50 strain (AID 155);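 also: 0% = growth of vehicle-only cultures of the same strain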; settings: S. cerevisiae rad50 strain growth inhibition, hits give high values
Outline: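 Growth of the mutant yeast was measured after compound exposure and referenced to vehicle-treated cultures.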

[6] = NCI Yeast Anticancer Drug Screen. Data for the mec2-1 strain (AID 157); settings: S. cerevisiae mec2-1 strain, hits give high values
Outline: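 Cells of the genetically defined mec2-1 yeast strain are incubated with test compound. Inhibition of growth is calculated against vehicle-treated controls.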

[7] = NCI Yeast Anticancer Drug Screen. Data for the rad14 strain (AID 159);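 also: 0% = growth of vehicle-treated control cultures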; settings: S. cerevisiae rad14 strain growth inhibition, hits give high values
Outline: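 Here, inhibition of yeast growth was measured after compound exposure, using a strain with a genetic defect in DNA damage repair and vehicle-treated cultures as the reference.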

[8] = NCI Yeast Anticancer Drug Screen. Data for the sgs1 mgt1 strain (AID 161);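 also: 0% = growth of cultures given vehicle only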; settings: S. cerevisiae sgs1 mgt1 strain, hits give high values
Outline: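 Genetically altered yeast, compound exposure, growth inhibition relative to vehicle.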

[9] = NCI Yeast Anticancer Drug Screen. Data for the CLN2oe strain (AID 163);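 also: 0% = growth of vehicle-only control cultures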; settings: S. cerevisiae CLN2oe strain, hits give high values
Outline: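 Strain altered in cell-cycle control, incubated with compound; growth compared to solvent-treated controls.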

[10] = NCI Yeast Anticancer Drug Screen. Data for the cln2 rad14 strain (AID 165);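 also: 0% = growth equal to vehicle treated cultures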; settings: S. cerevisiae cln2 rad14 strain, hits give high values
Outline: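 The screen exposed genetically defined yeast (cln2 rad14) to test compounds and scored growth inhibition relative to vehicle-treated controls.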

[11] = NCI Yeast Anticancer Drug Screen. Data for the bub3 strain (AID 167); settings: S. cerevisiae bub3 mutant strain, hits give high values
Outline: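 Whole-cell yeast assay. The mutant strain was incubated with compounds, and growth inhibition was determined by comparison with vehicle-treated cells.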

[12] = NCI Yeast Anticancer Drug Screen. Data for the wt2 strain (AID 169);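 also: 0% = growth of vehicle-treated yeast cultures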; settings: S. cerevisiae wt2 strain growth inhibition, hits give high values
Outline: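 Steps: yeast strain treated with compound; growth recorded; inhibition calculated relative to cultures given vehicle alone.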

[13] = NCI Yeast Anticancer Drug Screen. Data for the mlh1 strain (AID 171);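 also: 0% = growth of vehicle-treated control cultures of the same strain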; settings: S. cerevisiae mlh1 strain growth inhibition, hits give high values
Outline: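 Yeast screen: mutant strain plus compound, growth scored against vehicle control wells.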

[14] = NCI Yeast Anticancer Drug Screen. Data for the sgs1 strain (AID 173);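 also: 0% = growth of vehicle-only control cultures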; settings: S. cerevisiae sgs1 mutant, hits give high values
Outline: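 Inhibition of yeast growth served as the measure. The mutant strain was treated with each compound, and growth was normalised to cultures receiving vehicle alone.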

[15] = NCI Yeast Anticancer Drug Screen. Data for the mlh1 rad18 strain (AID 175); settings: S. cerevisiae mlh1 rad18 strain growth inhibition, hits give high values
Outline: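 Compound-treated yeast growth, normalised to vehicle controls. Strain bears defined DNA repair mutations.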

[16] = NCI Yeast Anticancer Drug Screen. Data for the rad18 strain (AID 177); settings: S. cerevisiae rad18 mutant growth inhibition, hits give high values
Outline: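 Inhibition values reflect reduced yeast growth compared with vehicle-treated controls, using a strain engineered with a DNA damage repair defect.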

[17] = at 5.0 µM (retest, dose inferred, filed as 0.5)
[18] = at 50.0 µM (retest, dose inferred, filed as 5.0)

Measured: growth inhibition

O=C1NC(=O)C2C3C=CC(C3)C12 (stereo not drawn)
inactive: [1]; at 1.2 µM -7% | [1]; at 3.7 µM 0% | [1]; at 11.0 µM -2% | [1]; at 33.0 µM -7% | [1]; at 100.0 µM -7% | [2]; at 1.2 µM -5% | [2]; at 3.7 µM -5% | [2]; at 11.0 µM -7% | [2]; at 33.0 µM -7% | [2]; at 100.0 µM -5% | [3]; at 1.2 µM 2% | [3]; at 3.7 µM 21% | [3]; at 11.0 µM 67% | [4]; at 1.2 µM -1% | [4]; at 3.7 µM 23% | [5]; at 1.2 µM -6% | [5]; at 3.7 µM -4% | [5]; [17] -149% | [5]; at 11.0 µM 5% | [5]; at 33.0 µM 8% | [5]; [18] -66% | [5]; at 50.0 µM 3.3% | [5]; at 100.0 µM 0% | [6]; at 1.2 µM -1% | [6]; at 3.7 µM 0% | [6]; [17] -46% | [6]; at 11.0 µM 1% | [6]; at 33.0 µM 1% | [6]; [18] -42% | [6]; at 50.0 µM -2% | [6]; at 100.0 µM -2% | [7]; at 1.2 µM -1% | [7]; at 3.7 µM 3% | [7]; at 11.0 µM 0% | [7]; at 33.0 µM -2% | [7]; at 100.0 µM -1% | [8]; [17] 31% | [9]; at 1.2 µM -4% | [9]; at 3.7 µM -1% | [9]; at 11.0 µM 0% | [9]; at 33.0 µM -6% | [9]; at 100.0 µM -3% | [10]; [17] -55% | [10]; [18] -54% | [10]; at 50.0 µM -13.2% | [11]; at 1.2 µM -5% | [11]; at 3.7 µM -4% | [11]; [17] -64% | [11]; at 11.0 µM -7% | [11]; at 33.0 µM -8% | [11]; [18] -62% | [11]; at 50.0 µM -3.55% | [11]; at 100.0 µM -5% | [12]; at 1.2 µM -5% | [12]; at 3.7 µM 40% | [13]; at 1.2 µM 1% | [13]; at 3.7 µM 12% | [14]; at 1.2 µM -4% | [14]; at 3.7 µM 63% | [15]; [17] -124% | [15]; [18] -123% | [15]; at 50.0 µM 10.6% | [16]; at 1.2 µM -2% | [16]; at 3.7 µM 0% | [16]; at 11.0 µM 0% | [16]; at 33.0 µM 0% | [16]; at 100.0 µM 1%
active: [3]; at 33.0 µM 91% | [3]; at 100.0 µM 97% | [4]; at 11.0 µM 89% | [4]; at 33.0 µM 96% | [4]; at 100.0 µM 97% | [8]; [18] 93% | [8]; at 50.0 µM 94.3% | [12]; at 11.0 µM 94% | [12]; at 33.0 µM 97% | [12]; at 100.0 µM 98% | [13]; at 11.0 µM 79% | [13]; at 33.0 µM 95% | [13]; at 100.0 µM 97% | [14]; at 11.0 µM 97% | [14]; at 33.0 µM 98% | [14]; at 100.0 µM 98%
